According to PMC12136788:
In all, about 5,800 sequences were measured (“enrichment r”: median about 0.68, highest 2% from about 11 on). Not all results are given here.

T1: UNK ZnF1-6 (called full-length) (human, UniProt Q9C0B0 30-357)
T1 sequence: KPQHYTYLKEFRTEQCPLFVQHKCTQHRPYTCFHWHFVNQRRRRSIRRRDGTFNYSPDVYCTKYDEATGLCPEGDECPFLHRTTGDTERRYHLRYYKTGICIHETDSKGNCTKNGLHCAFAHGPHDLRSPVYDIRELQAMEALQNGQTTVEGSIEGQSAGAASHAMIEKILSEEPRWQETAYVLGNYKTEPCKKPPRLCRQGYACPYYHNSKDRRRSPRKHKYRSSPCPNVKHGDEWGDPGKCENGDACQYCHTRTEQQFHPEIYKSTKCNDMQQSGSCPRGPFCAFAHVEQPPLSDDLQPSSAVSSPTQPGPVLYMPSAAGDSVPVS

B1: chr17:81921741:81921842:-|3pUTR|ENSG00000197063|msi1|total|mutant (ssRNA)
RNA: GGGAGUUCUACAGUCCGACGAUCAAUUAUAUGUUUAAAAGUUAAAGAAAAAAGAGCUGCAGAGUAUUUAUAAAACUGUCUUUCCGAAAAAAAACAAGCAAGAAGACCAUUUGACCAUAUGAAUGGAAAAGGGAAGAAAGUAUACAACAGAGGAUUGAGCAUCA
B2: chr1:110947961:110948399:-|CDS|ENSG00000121931|control|control|control (ssRNA)
RNA: GGGAGUUCUACAGUCCGACGAUCAAGUCAUUUCUUCAAUAAAAAUUAUACCGAAGAUAUUUUCCCAGUGACACCACCGGAGUUAGAAGAAACCAUUCGAGAUGAAAAAAUAAGAAGACUUAAGCAGGUGCUGAGAGAGAAAGACAACAGAGGAUUGAGCAUCA
B3: chrX:153456492:153456651:-|CDS|ENSG00000213397|control|control|control (ssRNA)
RNA: GGGAGUUCUACAGUCCGACGAUCAUGGAGCACUUCGAGGACACCAGGGAGAAGAACGAGGCCUUGCUGGGGGAGCUCUUCUCUAGCCCCCACCUGCAGAUGCUCCUGAAUCCAGAGUGCGACCCGUGGCCCCUGGACAUGCAGCAACAGAGGAUUGAGCAUCA
B4: ENSG00000130720:stop:overlap|stop_codon|ENSG00000130720|stop_codon|NA|stop_codon (ssRNA)
RNA: GGGAGUUCUACAGUCCGACGAUCGCUGGCAGUACUCACUCAAGUUCUCUGAGAUGAAGAUCCGGCCGGUCCGGGAGGACCGCUAGACUGGUGCACCUUGUCCUUGGCCCUGCUGGUCCCUGUCGCCCCAUCCCCGACCCCACCCAACAGAGGAUUGAGCAUCA
B5: chr3:89481969:89482070:+|3pUTR|ENSG00000044524|msi1|total|mutant (ssRNA)
RNA: GGGAGUUCUACAGUCCGACGAUCAUAUGUGUUUACUUUAAACUUGUCUUUUCAAAAUAUUACUCAGUUUAUGUUGUACAAUGCCGAUGGCCUCUUACUAAUGUAAAAUGAUUUGCCGUGGAAACAUUUAUAUUUUUAUAAUAACAACAGAGGAUUGAGCAUCA
B6: chr4:123402332:123402450:+|CDS|ENSG00000164056|unk|total|mutant (ssRNA)
RNA: GGGAGUUCUACAGUCCGACGAUCGACGAAGGGGAUUCCUAUUCAGAUAAUCCUUGCUCCUGUUCACAAUCACACUGCUGCUCCCGAUACCUGUGUAUGGGAGCCAUGUCUUUAUUUUUACCUUGCUUACUCUGUUAUCCUCCUCAACAGAGGAUUGAGCAUCA
B7: chr1:198253062:198253183:+|CDS|ENSG00000151414|unk|total|mutant (ssRNA)
RNA: GGGAGUUCUACAGUCCGACGAUCAUGGGCUAUAAUACAUCCGCCAACUUUCGAACCGAAAAGAAAAUUGGUCGCGGACAAUUCCGUGAAGUUUACCGAGCAGCCUGUCUCUUGGAUGGAGUACCAGCCGCUUUAAAAAAAGUGCAACAGAGGAUUGAGCAUCA
B8: chr6:144852070:144852171:+|3pUTR|ENSG00000152818|unk|FALSE|unique (ssRNA)
RNA: GGGAGUUCUACAGUCCGACGAUCAAGUCCUUAAUAGUUCUUGAAACUCCUAGUUGUUUUCUUGUUGAAAGCAGACACACAUUUAGUGCACGGCUUAUUUUACCUUUCGGGUGAAAGAUCAGAUGUUUUUAUACCCUUCACUUGCAACAGAGGAUUGAGCAUCA
B9: chr22:36281679:36281692:-|3pUTR|ENSG00000100345|msi1_unk|total|mutant (ssRNA)
RNA: GGGAGUUCUACAGUCCGACGAUCUCUUGUGUCUACUCCCGGACUGGGCCCGAGGGUGGUUUACCUGCACCGUUGACUCAGUACCGUUUAAAAAUCUGCCACCUGCACAGGUAUUUUUGAAAGCAAAAUAAGGUUUUCUUUUUUCAACAGAGGAUUGAGCAUCA
B10: chr7:137227872:137228000:-|3pUTR|ENSG00000105894|msi1_unk|total|mutant (ssRNA)
RNA: GGGAGUUCUACAGUCCGACGAUCGGAACAUAAAAAGGACAUCAGCAAACAGGAUCAGUUAACUAUUGCAUUUAUAUGUACCGCCGGCUUUGUAUUCAAAAAUUAUCUACCGCUAAGUACACAAUAAGCAAAAACAAAAAGAAACAACAGAGGAUUGAGCAUCA
B11: ENSG00000165476:stop:overlap|stop_codon|ENSG00000165476|stop_codon|NA|stop_codon (ssRNA)
RNA: GGGAGUUCUACAGUCCGACGAUCAAGAGGUGCGGUACGGGUCACUAAAAUACAAAGUGAAGAAACGACCACAAGUGUAUUUUUAGUCAUCUACACGUCAAAUAUCCCAAGACAGAUUAUGCUAAAUACAUCGACUUCAUCUUCCAACAGAGGAUUGAGCAUCA
B12: ENSG00000138660:stop:overlap|stop_codon|ENSG00000138660|stop_codon|NA|stop_codon (ssRNA)
RNA: GGGAGUUCUACAGUCCGACGAUCCUGUAUUAGAACUGUCUGAUUCUGGCAUAAGGCAUUCUGACACAGAUCAACAGACUCGAUAGGGUAAAAUUGUGUGACCUUGUUUAUCAGUUAUGACCAAAUGUUAAAAACCAACUAGAACAACAGAGGAUUGAGCAUCA
B13: chr3:11557161:11557262:-|3pUTR|ENSG00000144560|msi1|total|mutant (ssRNA)
RNA: GGGAGUUCUACAGUCCGACGAUCCCUCUGACUUUAUACUGUUAUUACUGCAUUUAUUAUUUGCUAUAUUAACCGCUACUAACCCGAAAUCCGAUGAAGCAAGCAUGACAGACACAGCUGUGGAGGUCACAGCUGCUCCUUUUUCAACAGAGGAUUGAGCAUCA
B14: ENSG00000198589:be:win_7201|CDS|ENSG00000198589|bound_else_gene|NA|bound_elsewhere_windowed (ssRNA)
RNA: GGGAGUUCUACAGUCCGACGAUCGAGAGUGAAUUUGUUUCCUGCCAGCUUCACCAAUGGAUUGAUCUCAUUUUUGGCUAUAAACAGCAAGGACCAGAAGCUGUCCGAGCCCUCAAUGUGUUCUAUUACUUGACCUAUGAAGGACAACAGAGGAUUGAGCAUCA

The binders below were run against T1, UNK ZnF1-6 (called full-length) (assay: nsRBNS (natural sequence RNA bind-n-seq); RBNS binding buffer (assumed for nsRBNS): 25 mM Tris pH 7.5, 150 mM KCl, 3 mM MgCl2, 0.01% Triton X-100, 500 ug/ml BSA, 20 U/ml SUPERase-In, 4 C; UNK is unkempt and MSI1 is Musashi-1; names of the RNAs are library labels; protein concentration not given here; high values mean tight binding).
Binder B1 has a binding signal of 0.865 enrichment R. In the case of B2, the binding signal is reported as 0.797 enrichment R. With B3 the binding signal was 0.759 enrichment R. Work on B4 yielded a binding signal of 1.34 enrichment R. B5 was tested, and the binding signal was 0.702 enrichment R. In the case of B6, the binding signal is reported as 0.585 enrichment R. With B7 the binding signal was 0.411 enrichment R. With B8 the binding signal was 0.969 enrichment R. In the case of B9, the binding signal is reported as 0.546 enrichment R. For B10, the binding signal was 0.517 enrichment R. B11 was tested, and the binding signal was 0.648 enrichment R. B12 gave a binding signal of 0.713 enrichment R. B13 was tested, and the binding signal was 0.51 enrichment R. B14 was tested, and the binding signal was 0.478 enrichment R.
